Rows were chosen to be rich in hits. Some 2.4% of all compounds tested hit in one or more screens of this group.
D2 antag: D2 dopamine receptor (human) antagonism. hit rate 2% among 340,000. P14416. HEK293 TREx D2 cells, calcium flux, dopamine EC80. inhibition, % at 10 µM; in the data active = inhibition above about 30%; inactive = below that, where a call was filed; note: 0% is about no effect
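Tetracycline-induced HEK293 TREx cells expressing D2 receptor forced-coupled to calcium signalling, loaded with no-wash calcium dye. Compounds added and calcium flux read 180 s, then dopamine added at EC80 and read a further 180 s.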
D2 ag-1: human D2 receptor agonism in beta-arrestin assay; P14416; DiscoveRx PathHunter D2 beta-arrestin, luminescence, 90 min; 100% = 57 uM dopamine signal; activation, % (concentration not given with the values); hit rate 0.084% among 360,000; AID 624465; in the data active = activation above about 40%; inconclusive = between about 15% and that limit
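DiscoveRx PathHunter D2 beta-arrestin cells (2,100/well) attached overnight, then compound-stimulated 90 min at 37 C in HBSS/10 mM HEPES/0.1% Tween-20 buffer; beta-galactosidase complementation read by luminescence after 1 h at ambient temperature. Dopamine 57 uM final (EC100) as control.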
D2 ag-2: D2 dopamine receptor (human) agonism. P14416. activation, % at 2 µM. AID 485358. hit rate 0.53% among 340,000. HEK293 T-REx D2 cells, calcium flux agonist mode;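 active = activation over 3 SD above normal in the single-dose calcium agonist read, cut at about 30% in these data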; note: 0% is about no effect
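Calcium-flux readout, 1 cycle/sec over 180 s following compound pin transfer, in inducible HEK293 Trex D2 cells (force-coupled); dopamine controls included. Positive calcium responses during this window marked compounds as potential agonists.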
D2 PAM-1: human D2 receptor positive allosteric modulation | DiscoveRx D2 beta-arrestin cells, luminescence, 90 min; 100% = 57 uM dopamine signal | potentiation, % (concentration not given with the values) | hit rate 0.23% among 360,000 | AID 624464; in the data active = potentiation above about 50%; inconclusive = mostly about 30% to 49%
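PathHunter beta-arrestin assay in DiscoveRx D2 cells. Compounds were added with an EC20 of dopamine (50 nM final) for 90 min at 37 deg C. Luminescence was read 1 h after detection reagent, with 57 uM dopamine as the EC100 control.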
D2 PAM-2: D2 dopamine receptor (human) potentiation | potentiation, % at 10 µM | P14416 | hit rate 0.34% among 340,000 | HEK293 T-REx D2, calcium flux, EC20 dopamine potentiation;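 active = potentiation over 3 SD above the plate norm, cut at about 30% in these data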; note: 0% is about no effect
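Tetracycline-induced Hek293 Trex D2 cells, force-coupled to calcium, loaded with no-wash calcium dye. Compound added with 180 s kinetic read for agonism, then EC20 dopamine and a further 180 s read for potentiation.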
D3 ag: activates human D3 dopamine receptor beta-arrestin recruitment. Potency, µM (top dose mostly 76.9 µM), without a hit: at the highest dose activation, most hits filed as activators. shares compounds with D2 ag-2. hit rate 4% among 2,300. DiscoveRx D3 beta-arrestin cells, luminescence, 90 min. AID 720506;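 note: potency is the fitted concentration of half-maximal effect; 100% = dopamine control response; nearly all actives have a fitted effect of over 70% in size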
Target sequence (P35462 whole entry, looked up): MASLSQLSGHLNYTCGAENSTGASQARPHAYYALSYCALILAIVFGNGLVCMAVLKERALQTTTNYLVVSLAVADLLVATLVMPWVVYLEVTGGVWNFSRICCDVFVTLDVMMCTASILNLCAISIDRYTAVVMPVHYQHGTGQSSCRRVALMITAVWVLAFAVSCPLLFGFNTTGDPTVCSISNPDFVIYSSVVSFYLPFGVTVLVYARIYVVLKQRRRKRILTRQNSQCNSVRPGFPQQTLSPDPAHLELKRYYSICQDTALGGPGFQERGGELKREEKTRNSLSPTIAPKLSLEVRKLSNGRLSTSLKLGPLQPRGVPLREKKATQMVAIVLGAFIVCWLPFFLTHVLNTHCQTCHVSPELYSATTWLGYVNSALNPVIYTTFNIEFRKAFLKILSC
D2 ag-3: counter-screen for D3 agonists: human D2 dopamine receptor agonism | Potency, µM (series often up to 76.9 µM), for inactives: top-dose activation, hits mostly activators | DiscoveRx PathHunter D2 beta-arrestin, luminescence, 90 min; response scale: percent relative to full dopamine signal | shares compounds with D2 ag-2 | hit rate 5.9% among 2,300 | AID 720507; note: potency is the fitted concentration of half-maximal effect; % of control where 0% means no effect; nearly all actives have a fitted effect of over 70% in size
An asterisk follows results filed as active; ? = inconclusive; . = no result shown. Unless noted, calls come from the whole dose curve; as a rule, active = well fitted activation curve with a large enough effect; inconclusive = small, poorly fitted or top-dose-only effect; inactive = flat fitted curve, though single readings scatter.

SMILES	D2 antag	D2 ag-1	D2 ag-2	D2 PAM-1	D2 PAM-2	D3 ag	D2 ag-3
COc1ccccc1Cn1c(-c2ccccc2OC)nc2ccccc21	22	-2	1	-10	10	.	.
COc1ccc(N2CCN(Cc3cccn3-c3nnc(N4CCN(C5CCCCC5)CC4)s3)CC2)cc1	.	.	-1	.	-4	.	.
O=C(CCCN=C1NS(=O)(=O)c2ccccc21)Nc1ccc(Cl)cc1	6	-2	0	-14	-16	.	.
Cc1ccc2scc(N3CCCC(C)C3)c(=O)c2c1 (configuration not stated)	.	.	0	.	-1	.	.
Cc1[nH]n(-c2ccc(F)cc2)c(=O)c1/C=N/c1sc2c(c1C#N)CCCC2	11	5	53*	-13	-13	?	15%
COc1ccc2oc(C(=O)Nc3cccc(S(=O)(=O)N4CCOCC4)c3)c(C)c2c1	-4	1	0	5	-3	3%	-2%
CCOc1ccccc1CNc1ncnc2c1nc1n2CCCC1	.	.	-2	.	.	.	.
c1ccc(Cc2c[nH]c3ccccc23)cc1	-6	6	0	-3	6	.	.
Cc1ccccc1NC(=O)C(=O)NCC(c1ccc2c(c1)OCO2)N1CCN(c2ccccc2)CC1 (configuration not stated)	.	.	.	.	-18	.	.
CC1CN(C(=O)c2ccc(NS(=O)(=O)c3cccc(Cl)c3)cc2)CC(C)O1 (configuration not stated)	-1	0	0	1	-4	1%	-3%
O=C(CN(Cc1ccc(F)cc1)C(=O)CNS(=O)(=O)c1ccc(F)cc1)NCC1CCCO1 (configuration not stated)	9	3	3	4	-1	1%	-1%
COc1cccc(C2=CC(=O)C[C@H](c3ccc(F)cc3)C2)c1	3	-3	-1	-9	12	-10%	-3%
Cc1ccc(C)c(NC(=O)C(=O)NCCc2csc3nc(-c4ccccc4C)nn23)c1	.	.	0	.	3	.	.
N#Cc1ccsc1NC(=O)CN1CCN(c2ccc(O)cc2)CC1	14	12	4	?	13	.	.
COc1ccccc1N1CCN(c2nc(-c3ccc(C)cc3)nc3ccccc23)CC1	.	.	0	.	12	.	.
Cc1ccc(-n2nc(CO)c(C(=O)NC(C)CCCc3ccccc3)n2)cc1 (configuration not stated)	.	.	0	.	-8	.	.
CC(CCc1ccccc1)NC(=O)CN1CCc2ccccc2C1 (configuration not stated)	68*	15	71*	4	-17	-4%	?
CCc1ccc(NC(=O)C(CC)n2c(=O)c(C(F)(F)F)nc3ccccc32)cc1 (configuration not stated)	.	.	0	.	7	.	.
Cc1cccc(N2CCN(C(=O)CCNS(=O)(=O)c3ccc4c(c3)oc(=O)n4C)CC2)c1C	-7	4	45*	5	-17	11%	25%
Cc1ccc(SCCC(=O)NC(C)(C)C)cc1	-1	-2	0	-7	12	.	.
O=c1c2cccnc2[nH]c(=S)n1CCCN1CCN(c2ccccc2F)CC1	116*	?	82*	-5	-23	8%	?
C=CCNCc1cccn1-c1ccccc1	-8	2	3	-9	-5	-9%	0%
CN(C)S(=O)(=O)c1ccc(Cl)c(NC(=O)CN2CCc3ccccc3C2)c1	87*	64*	61*	16	-25	10µM*	14µM*
Cc1ccc(NC(=O)CN2CCc3ccccc3C2)cc1S(=O)(=O)N(C)C	18	8	47*	-9	-22	30%	29%
O=C(CN1CCN(c2ncccn2)CC1)Nc1ccccc1-n1cccc1	-21	5	38*	-12	-12	1%	16%
SMILES	D2 antag	D2 ag-1	D2 ag-2	D2 PAM-1	D2 PAM-2	D3 ag	D2 ag-3
Nc1ccc(N2CCN(CCCCN3C(=O)C4CCCN4C3=O)CC2)cc1 (configuration not stated)	42*	6	63*	-16	-17	23%	15%
Cc1ccc(C)n1CCN1CCN(C(=O)c2ccc(Cl)cc2)CC1	9	0	-2	-34	-17	.	.
CCCCn1c(/C=C/c2ccco2)nc2ccccc21	64*	-2	40*	-10	-18	-6%	-1%
COc1ccc(-c2c(-c3cc(OC)cc(OC)c3)n(C)c3ccc(-c4ccc(S(N)(=O)=O)cc4)cc23)cc1	-7	-2	0	-7	-5	-4%	5%
Cc1ccc(C(=O)COC(=O)CCS(=O)(=O)c2ccccc2)cc1[N+](=O)[O-]	.	-11	.	-32	.	-22%	-16%
OC(CSc1c(Cl)cccc1Cl)CN1CCN(c2ccccc2F)CC1 (configuration not stated)	65*	?	68*	-11	-25	?	?
O=C(O)c1ccccc1C(=O)N1CC=C(c2ccccc2)CC1	4	0	29	-30	-18	-3%	6%
O=C(O)C1CCCN1S(=O)(=O)c1cccc2nsnc12 (configuration not stated)	-6	0	45*	-2	-12	-10%	-2%
O=C(Cn1nc(C(F)(F)F)c2c1CCCC2)Nc1ccc(Br)cc1	.	.	0	.	-9	.	.
COc1ccc(/C=C2\CC/C(=C\c3ccc(OC)c(OC)c3)C2=O)cc1OC	-3	-3	1	-8	12	.	.
Nc1c(C(=O)Nc2ccccc2)nnn1Cc1ccc(F)cc1Cl	.	.	11	.	-6	.	.
COc1ccc(-c2cc(C)no2)cc1S(=O)(=O)NCCCN1CCN(c2ccccc2)CC1	80*	7	78*	-6	-31	24%	?
Cc1cccc(CC(=O)Nc2cccnc2)c1	2	0	30	-19	1	-11%	2%
CCCNC(=O)Cn1c(=O)n(CC2CCC(C(=O)NC)CC2)c(=O)c2sccc21 (configuration not stated)	.	.	-1	.	-3	.	.
CCOc1ccc(Cc2onc3c2C(=O)CCC3)cc1OCC	4	-3	4	-3	-7	.	.
CCOC(=O)c1nncc(-c2ccccc2)n1	2	-2	0	-5	16	-3%	-3%
Cc1ccccc1CN1CCN(CC(=O)NCCCN2CCN(c3ccc(F)cc3)CC2)C1=O	64*	-2	5	-37	-16	0%	22%
O=C(c1cccc(S(=O)(=O)Nc2ccccc2Cl)c1)N1CCN(c2ccccc2O)CC1	14	15	0	-1	7	11%	8%
CCCSc1nnc2c(n1)OC(c1sccc1C)Nc1ccccc1-2 (configuration not stated)	.	.	-2	.	10	.	.
CCn1c(=O)cc(SCC(=O)NCCN2CCN(Cc3ccccc3)CC2)c2ccccc21	18	4	44*	-16	-22	-9%	11%
Cc1ccc(N=Cc2c(O)c3ccccc3n(C)c2=O)cc1	12	2	1	-4	0	.	.

Compound activity from PubChem.
